Measured values as given in PubChem BioAssay (Tox21).
Values joined by “and” are separate entries in the source; they are usually repeats but may differ in a detail not shown here. Identical values can stand only once. Records with an inconclusive call do not appear. Some structures have more than one record in an assay (separate samples or runs), and their calls can disagree. Active and inactive are the calls of the source. Unless noted, calls follow the shape of the dose curve; as a rule, active = well fitted curve in the direction sought with a large enough effect in the repeat runs; inconclusive = weak or mixed curves; inactive = no such curve, though single readings can be large; an effect the other way counts as inactive or inconclusive.

Assays:
[1] = qHTS assay for small molecule agonists of the p53 signaling pathway (AID 651631; calls by dose curve; also: nearly all actives have a fitted effect of over 15% in size)
Procedure, shortened: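 Fluorescence intensity from cleaved LiveBLAzer B/G substrate (2 h, room temperature) served as the signal. Beforehand, HCT-116 reporter cells bearing p53 response elements were treated 16 h at 37 °C with DMSO-dissolved compounds.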

[2] = qHTS assay for small molecules that induce genotoxicity in human embryonic kidney cells expressing luciferase-tagged ATAD5 (AID 651632); also: nearly all actives have a fitted effect of over 15% in size
Procedure, shortened: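 Genotoxicity read-out via ATAD5-luciferase: HEK293T cells, 16 hr compound incubation at 37C, Amplite detection.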

[3] = qHTS assay for small molecule agonists of the p53 signaling pathway - cell viability (AID 651633; calls by dose curve;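 also: p53RE-bla HCT reporter cells with a stable beta-lactamase p53 reporter; nearly all actives have a fitted effect of over 30% in size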)
Procedure, shortened: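 p53RE-bla cells, seeded at 4,000 per well and rested 5 h at 37 C/5% CO2, received compounds in DMSO for 16 h at 37 C. CellTiter-Glo was then added, and luminescence was read after 30 min at room temperature to gauge cytotoxicity.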

[4] = qHTS assay for small molecules that induce genotoxicity in human embryonic kidney cells expressing luciferase-tagged ATAD5 - cell viability (AID 651634; calls by dose curve; also: nearly all actives have a fitted effect of over 25% in size)
Procedure, shortened: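 Live-cell protease activity (CellTiter-Fluor, fluorescence) indicates viability. HEK293T cells with luciferase-tagged ATAD5; 15.5 hr compound treatment at 37C.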

[5] = qHTS assay for small molecule disruptors of the mitochondrial membrane potential - cell viability (AID 720634; calls by dose curve;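 also: human HepG2 liver cancer cells; nearly all actives have a fitted effect of over 20% in size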)
Procedure, shortened: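 Human hepatoma HepG2 cells were treated for 1 hr with test chemicals, then given m-MPI dye and CellTiter-Glo. Cell viability reflects luminescence proportional to cellular ATP.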

[6] = qHTS assay for small molecule disruptors of the mitochondrial membrane potential (AID 720635); also: potency is read from the fitted curve at half-maximal effect
Procedure, shortened: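 HepG2 cells (2,000/well) attached overnight at 37C, then took compound for 1 hr at 37C, 5% CO2. Mito-MPS dye was added for 30 min; fluorescence was read at 490/535 nm (monomers) and 540/590 nm (aggregates).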

[7] = qHTS assay to test for compound auto fluorescence at 590 nm (red) in HepG2 cells (AID 720674)
Procedure, shortened: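 Compound auto-fluorescence is scored relative to Rose Bengal sodium, measured at 540/590 nm in live HepG2 cultures after 1 hr compound contact (37 C, 5% CO2).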

[8] = qHTS assay to test for compound auto fluorescence at 535 nm (green) in HepG2 cells (AID 720675)
[9] = qHTS assay to test for compound auto fluorescence at 460 nm (blue) in HEK293 cells (AID 720678)
Procedure, shortened: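 HEK293 cells (2,000/well, medium with 10% dialyzed FBS) attached 4-5 hr, then exposed to compound overnight at 37C, 5% CO2. Blue fluorescence read at 405/460 nm, with triamterene as reference fluorophore.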

[10] = qHTS assay to test for compound auto fluorescence at 590 nm (red) in HEK293 cells (AID 720679)
Procedure, shortened: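 HEK293 cells (2,000/well, 10% dialyzed FBS) attached 4-5 hr, then dosed with compound or DMSO and incubated overnight at 37C, 5% CO2. Red fluorescence read at 540/590 nm, Rose Bengal sodium as reference fluorophore.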

[11] = qHTS assay to test for compound auto fluorescence at 535 nm (green) in HEK293 cells (AID 720680)
[12] = qHTS assay to test for compound auto fluorescence at 460 nm (blue) in HEK293 cell free culture (AID 720681)
Procedure, shortened: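 Test compounds were pinned into cell-free culture medium (DMEM with 10% FBS) and fluorescence was read directly at Ex/Em 405/460 nm. Signals were expressed as fluorescence equivalents of triamterene, with DMSO vehicle as control.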

[13] = qHTS assay to test for compound auto fluorescence at 535 nm (green) in HEK293 cell free culture (AID 720682)
Procedure, shortened: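 Intrinsic compound fluorescence is measured in culture medium containing 10% FBS, with excitation at 485 nm and detection at 535 nm, referenced to fluorescein.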

[14] = qHTS assay to test for compound auto fluorescence at 590 nm (red) in HEK293 cell free culture (AID 720683)
Procedure, shortened: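 Tox21 10K library compounds were pinned into cell-free DMEM with 10% FBS and fluorescence was read at excitation 540 nm. Activity is expressed as Rose Bengal sodium equivalency.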

[15] = qHTS assay to test for compound auto fluorescence at 590 nm (red) in HepG2 cell free culture (AID 720684)
Procedure, shortened: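 Red fluorescence (540 nm excitation, 590 nm emission) was measured after compound transfer into cell-free MEM supplemented with 10% FBS. Values are equivalencies against Rose Bengal sodium.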

[16] = qHTS assay to test for compound auto fluorescence at 460 nm (blue) in HepG2 cell free culture (AID 720685)
Procedure, shortened: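 Compound (23 nL) or DMSO pinned into cell-free MEM with 10% FBS; blue fluorescence read at 405/460 nm excitation/emission, expressed as auto-fluorescence equivalency to triamterene.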

[17] = qHTS assay to test for compound auto fluorescence at 535 nm (green) in HepG2 cell free culture (AID 720686)
[18] = qHTS assay to test for compound auto fluorescence at 460 nm (blue) in HepG2 cells (AID 720687)
Procedure, shortened: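 Cells (2,000/well in MEM with 10% FBS) attached overnight at 37 C, then were exposed to compound or DMSO for 1 hr at 37 C, 5% CO2. Fluorescence read at Ex/Em 405/460 nm, expressed as triamterene-equivalent signal.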

[19] = target: Glucocorticoid receptor (Homo sapiens) (UniProt P04150); experiment: qHTS assay to identify small molecule agonists of the glucocorticoid receptor (GR) signaling pathway (AID 720691; active = well fitted activation curve with a large enough effect in the signal ratio in the repeat runs, not every such curve was filed as active; the % refers to the signal ratio); settings: GR-bla HeLa, beta-lactamase reporter ratio, 18 h; activation: at 62.4 µM (top of the series)
Chain of Glucocorticoid receptor (Homo sapiens) (P04150 whole entry, looked up): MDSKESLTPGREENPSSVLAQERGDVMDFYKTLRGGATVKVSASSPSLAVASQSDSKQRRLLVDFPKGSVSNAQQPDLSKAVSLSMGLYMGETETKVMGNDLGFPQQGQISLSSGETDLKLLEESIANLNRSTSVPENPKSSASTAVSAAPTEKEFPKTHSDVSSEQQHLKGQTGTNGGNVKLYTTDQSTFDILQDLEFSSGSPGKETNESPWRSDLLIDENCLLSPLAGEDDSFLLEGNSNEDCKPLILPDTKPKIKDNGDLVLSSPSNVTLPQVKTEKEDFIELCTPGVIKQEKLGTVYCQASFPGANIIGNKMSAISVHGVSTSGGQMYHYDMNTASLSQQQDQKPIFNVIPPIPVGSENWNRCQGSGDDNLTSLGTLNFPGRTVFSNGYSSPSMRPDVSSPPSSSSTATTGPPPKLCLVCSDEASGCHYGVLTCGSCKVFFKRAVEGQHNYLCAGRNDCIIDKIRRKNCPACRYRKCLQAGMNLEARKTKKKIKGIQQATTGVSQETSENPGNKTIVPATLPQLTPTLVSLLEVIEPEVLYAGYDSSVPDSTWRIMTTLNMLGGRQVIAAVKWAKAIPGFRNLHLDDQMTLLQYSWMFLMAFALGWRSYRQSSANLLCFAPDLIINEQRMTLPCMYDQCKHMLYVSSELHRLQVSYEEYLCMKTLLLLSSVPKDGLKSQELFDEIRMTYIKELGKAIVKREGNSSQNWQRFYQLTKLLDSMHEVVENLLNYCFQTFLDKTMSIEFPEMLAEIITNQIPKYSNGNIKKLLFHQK
Procedure, shortened: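 Beta-lactamase reporter activity, read as fluorescence intensity, was measured in GR-bla HeLa cells exposed to compounds for 18 h at 37 C and then loaded with LiveBLAzer B/G FRET substrate for 2 h at room temperature.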

[20] = target: Glucocorticoid receptor (Homo sapiens) (UniProt P04150); experiment: qHTS assay to identify small molecule antagonists of the glucocorticoid receptor (GR) signaling pathway (AID 720692; active = well fitted inhibition curve with a large enough effect in the signal ratio in the repeat runs, not every such curve was filed as active; the % refers to the signal ratio)
Procedure, shortened: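 Fluorescence from cleaved LiveBLAzer B/G FRET substrate reports GRE-driven beta-lactamase in HeLa cells; compounds are tested against 5 nM dexamethasone (final) over 18 h at 37 C, substrate incubation 2 h at room temperature.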

Measured: Potency

CC(=O)Nc1cccc(O)c1
not listed: [19] | [20]
inactive: all other assays above

FC(F)(F)c1ccc(Cl)c(Cl)c1
not listed: [20]
inactive: all other assays above

O=C1CCC(N2C(=O)c3ccccc3C2=O)C(=O)N1 (stereo not drawn)
not listed: [20]
inactive: all other assays above

O=C=NCCCCCCN=C=O
not listed: [11] | [19] | [20]
inactive: all other assays above

CCc1cccc(C)c1N
not listed: [9] | [11]
inactive: all other assays above

C=C(C)C(=O)OCCOCCOCCOC(=O)C(=C)C
not listed: [11]
inactive: all other assays above

CCCC(C)=O
not listed: [11] | [20]
inactive: all other assays above

CCC(O)OC(O)CC (stereo not drawn)
not listed: [9] | [20]
inactive: all other assays above

CCCCCCCCCCCCS
not listed: [9] | [19] | [20]
inactive: all other assays above

COc1ccc(Nc2ccccc2)c(C)c1
inactive and 48.6 µM (active): [6]
not listed: [8] | [9] | [20]
inactive: all other assays above

CCCCOC(=O)COc1ccc(Cl)cc1Cl
not listed: [19] | [20]
inactive: all other assays above

O=P(OC(CCl)CCl)(OC(CCl)CCl)OC(CCl)CCl
active: [6] 61.1 µM
not listed: [9] | [20]
inactive: all other assays above

O=C(O)CC(C(=O)O)C(CC(=O)O)C(=O)O (stereo not drawn)
not listed: [8]
inactive: all other assays above

O=C(O)c1ccc(C(=O)O)cc1
not listed: [8] | [11] | [20]
inactive: all other assays above

C[C@H]1C[C@@H]2[C@H]([C@@H](O)C[C@@]3(C)[C@H]2CC[C@]3(O)C(=O)CO)[C@@]2(C)C=CC(=O)C=C12
not listed: [6] | [19] | [20]
inactive: all other assays above

Cc1cccc(O)c1
not listed: [8]
inactive: all other assays above
